This is an account of results in PubChem BioAssay.

Inconclusive results are not listed. Active and inactive are the calls of the source. Rule as the data show it, unless noted: active = inhibition above about 30%; inactive = the rest.

What is called viability is a read-out of living cells in per cent, often relative to untreated cells. What is called inhibition is the change of the read-out against control, counted positive when it falls.

Test [1] is described as follows: reducers of endogenous Her2 protein level, primary screen, SKBR3 breast tumor cells, AlphaScreen, ATP viability (AID 461;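 active = Her2 level under about 52% in both replicate screens, with viability over 70% of control, limit read from the data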;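 as to Her2 level: lower value means less Her2 protein in the cells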;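 as to viability: percent of carrier control wells set as 100% viability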). The following applies: 18-24 h, measured here: SKBR3 viability, ATP luminescence, at 10 µM. In general terms: Alpha assays give light when donor and acceptor beads are brought close together.
In test [2] the target is Receptor tyrosine-protein kinase erbB-2 (Homo sapiens) (UniProt P04626). Described as above. The following applies: 18-24 h, at 10 µM, stronger effect = lower value.
Test [3] in a line: SK-BR-3 cell growth inhibitors, pilot screen, 24 h, human (AID 572;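 active = viability at or below 10% of carrier control in both of two separate runs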;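 also: compound exposure lasted between 18 and 24 h rather than exactly 24 h; 100% = carrier-treated control wells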). The following applies: SK-BR-3 viability, CellTiter-Glo luminescence, at 10 µM, stronger effect = lower value. (In general: In ATP-based viability assays light output follows the ATP content of the culture.)
Test [4] is described as follows: HUVEC growth inhibition – cell-based, human, primary screen (AID 575;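 active = viability at or below 30% in both replicate assays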;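 also: 100% = median of untreated cell wells with 0.1% DMSO on each plate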). The following applies: HUVEC proliferation, CellTiter-Glo luminescence, 72 h; at 10 µM; stronger effect = lower value.
Test [5] in a line: growth inhibitors of H69AR lung tumor, primary screen, human, duplicate replicates (AID 580;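 active = viability at or under a set limit in both replicates, limit being median viability minus 3 SD, cut at about 48% in these data, passing the limit was not always enough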;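 also: 100% = mean luminescence of untreated wells and 0% = no signal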). The following applies: H69AR lung tumor cells viability, ATP luminescence, 72 h; at 10 µM; stronger effect = lower value.
Test [6] is described as follows: reversal of MRP1-mediated doxorubicin resistance, pilot screen, H69AR cells, doxorubicin co-treatment (AID 601;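 active = viability loss from added drug above about 55%, and viability with drug at most 40%, in both replicates, limit read from the data, passing the limit was not always enough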). The following applies: CellTiter-Glo, 72 h, at 10 µM; for differential viability (reversal): stronger effect = higher value.
Test [7] can be described thus: 384-well plate pilot, post-Golgi transport modulator project, inhibition of yeast transport mutant growth (AID 636; in the data active = inhibition above about 31%). The following applies: absorbance 615 nm, about 18 h, stronger effect = higher value.
The nature of test [8]: growth suppression of yeast trafficking mutant, preliminary HTS, modulators of trafficking downstream of Golgi apparatus project, 1536-format plate, OD 615 nm (AID 637). The following applies: yeast transport mutant growth, absorbance 615 nm, 18 h; stronger effect = higher value.
Test [9] is described as follows: OD615 S. cerevisiae growth inhibition, permissive medium, pilot counter-assay, permissive growth control for S. cerevisiae lifespan shortening project (AID 705;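 active = growth inhibition above 25% in both replicates, a cutoff set 3 SD above the mean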). The following applies: OD615, 24 h, at 10 µM, stronger effect = higher value.
Test [10] in a line: Restrictive medium S. cerevisiae growth inhibition, OD615, pilot screen of yeast lifespan reduction project, restrictive growth control (AID 706;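 active = growth inhibition above a set limit, 3 SD over mean compound inhibition, in both replicates, cut at about 43% in these data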;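 also: modified DeaD lifespan yeast strain shifted to restrictive glucose medium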). The following applies: OD615, 48 h, at 10 µM, stronger effect = higher value.
The nature of test [11]: viability gain of MRP-1-high H69AR cells under doxorubicin, pilot screen, MRP-1 activator project, CellTiter-Glo, duplicate (AID 807;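 active = viability increase at or above a cutoff of the median across tested compounds plus 3 SD, cut at about 8.5% in these data, passing the limit was not always enough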;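 also: compound pretreatment 18-22 h then 72 h combined with doxorubicin; 0% = doxorubicin alone and 100% = vehicle without doxorubicin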). The following applies: H69AR viability with doxorubicin, CellTiter-Glo luminescence; at 10 µM; stronger effect = higher value.
A short description of test [12]: growth suppression of beta-catenin knockout HCT116, pilot screen, human colon tumor cells (AID 823;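 active = cell viability at or below a set limit in both duplicate runs, the limit being the all-compound median minus 4 SD, cut at about 23% in these data, passing the limit was not always enough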;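 also: 0% = wells killed by 20 µM Hyamine and 100% = untreated DMSO cell wells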). The following applies: CellTiter-Glo, 60 h, at 10 µM, stronger effect = lower value.
Test [13] can be described thus: growth suppression of PTEN-deleted HCT116, pilot screen, cell-based, HCT116 clonal line, CellTiter-Glo (AID 824;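 active = viability at or below 27.92% in each of two runs, the all-compound median minus 4 SD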;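 also: 0% = 20 µM Hyamine control and 100% = vehicle cell control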). The following applies: 60 h, at 10 µM, stronger effect = lower value.
Test [14] can be described thus: inhibitors of the yeast RAM network, pilot screen, dse1pr::URA3 reporter, 5-FOA selection (AID 869;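 active = inhibition over a set limit, the all-compound mean plus 3 SD, in both replicate runs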;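 also: 0% = DMSO wells with no growth and 100% = 10 µM 1-NA-PP1 with full growth; RAM network block rescues cells from 5-FOA so hits raise OD615 growth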). The following applies: S. cerevisiae dse1pr::URA3 5-FOA growth, OD615, 2 d; at 10 µM; stronger effect = higher value; strain carries analog-sensitive mutant Cbk1 kinase.
Test [15] can be described thus: RAM signaling pathway blockade in yeast – S. cerevisiae, Pdr1DBD-CYC8 efflux-inhibited sensitized strain, primary screen (AID 1298;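 active = RAM network inhibition above 8.4% in each of two replicates, 3 SD over the compound average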;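 also: 0% = DMSO untreated cells without growth and 100% = 10 µM 1-NA-PP1 full growth; higher means more yeast growth rescued from 5-FOA killing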). The following applies: S. cerevisiae cbk1-as DSE1-URA3 strain, 5-FOA growth OD615, 2 d; at 50 µM; stronger effect = higher value.
Setting [16] is: H69AR cells + 2 uM doxorubicin, measured here: viability with 2 uM doxorubicin, stronger effect = lower value.
Setting [17] is: H69AR cells, compound alone cytotoxicity.

Receptor tyrosine-protein kinase erbB-2 (Homo sapiens), sequence (P04626 whole entry, looked up): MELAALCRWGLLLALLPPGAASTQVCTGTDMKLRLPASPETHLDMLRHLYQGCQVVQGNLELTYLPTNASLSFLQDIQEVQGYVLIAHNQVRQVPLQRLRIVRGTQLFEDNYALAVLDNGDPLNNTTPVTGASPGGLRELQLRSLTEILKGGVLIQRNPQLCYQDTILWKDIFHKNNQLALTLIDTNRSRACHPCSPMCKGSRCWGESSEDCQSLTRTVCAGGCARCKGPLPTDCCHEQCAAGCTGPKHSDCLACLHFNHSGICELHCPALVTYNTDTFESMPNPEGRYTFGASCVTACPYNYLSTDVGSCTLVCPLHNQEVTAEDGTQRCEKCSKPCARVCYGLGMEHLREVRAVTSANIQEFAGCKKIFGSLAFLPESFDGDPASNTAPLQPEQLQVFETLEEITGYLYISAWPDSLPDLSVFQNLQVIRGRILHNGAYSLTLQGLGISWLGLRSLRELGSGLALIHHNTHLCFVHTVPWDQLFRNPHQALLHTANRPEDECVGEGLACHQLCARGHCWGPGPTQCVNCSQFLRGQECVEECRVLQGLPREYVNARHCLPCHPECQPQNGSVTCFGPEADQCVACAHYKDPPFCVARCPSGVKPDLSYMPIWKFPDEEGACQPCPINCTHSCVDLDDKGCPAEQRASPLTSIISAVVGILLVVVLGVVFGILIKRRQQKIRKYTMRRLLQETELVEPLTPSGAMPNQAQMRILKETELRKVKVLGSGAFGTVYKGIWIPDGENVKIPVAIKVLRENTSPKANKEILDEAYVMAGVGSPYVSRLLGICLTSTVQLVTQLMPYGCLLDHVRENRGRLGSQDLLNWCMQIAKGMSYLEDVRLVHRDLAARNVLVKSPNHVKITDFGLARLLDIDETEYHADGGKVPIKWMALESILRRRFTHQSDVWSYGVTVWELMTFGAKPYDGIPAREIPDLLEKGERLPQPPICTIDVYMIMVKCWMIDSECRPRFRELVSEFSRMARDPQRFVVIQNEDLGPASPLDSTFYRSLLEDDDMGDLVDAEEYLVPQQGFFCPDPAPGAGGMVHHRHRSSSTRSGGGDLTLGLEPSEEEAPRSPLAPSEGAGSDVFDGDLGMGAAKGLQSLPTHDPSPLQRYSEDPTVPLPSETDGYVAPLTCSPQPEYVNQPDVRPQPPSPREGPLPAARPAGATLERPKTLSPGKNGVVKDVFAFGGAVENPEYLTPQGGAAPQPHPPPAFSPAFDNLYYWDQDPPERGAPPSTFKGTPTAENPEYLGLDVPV

For the compound `COCCNC(=O)C(C)N(c1ccc(Oc2ccccc2)cc1)S(C)(=O)=O` (stereo not given), the viability is 112% in test [1]; 112% (inactive) in test [3]; 102% (inactive) in [4]; 96.5% (inactive) in test [5]; 89% in test [6] (setting [16]); 96.5% in test [6] (setting [17]). For the same compound, the viability was 90.7% (inactive) in test [12] and 91.6% (inactive) in [13]. In addition, the Her2 level in test [2] was 95.5% (inactive). In test [6] (H69AR cells + 2 uM doxorubicin), the differential viability (reversal) was 7.53% (inactive). Besides, the inhibition was -0.65% (inactive) in [7], 3.44% (inactive) in test [8] and -0.1% (inactive) in test [14]. Moreover, the growth inhibition is -4.62% (inactive) in test [9] and 4.17% (inactive) in [10]. Also, in [11], the viability increase was -0.82% (inactive). In [15], the RAM network inhibition was 3.42% (inactive).

In the case of `CCCCOC(=O)Cn1c(=O)oc2ccc(C)cc21`, the viability in test [1] was 102%; in test [3] it was 102% (inactive); in [4] it was 86% (inactive); in [5], 93.4% (inactive); in [6] (setting [16]) it was 87.4%; in [6] (setting [17]), 93.4%. Also, the figures for the viability in test [12] and in test [13] were 89.6% (inactive) and 98.1% (inactive), respectively. For the same compound, in [2], the Her2 level was 126% (inactive). Further, the differential viability (reversal) in test [6] (H69AR cells + 2 uM doxorubicin) is 5.94% (inactive). Besides, the inhibition in test [7] is -3.2% (inactive); in test [8] it was 2.67% (inactive); in test [14] it was -0.58% (inactive). In addition, the growth inhibition was -17.9% (inactive) in test [9] and -25.1% (inactive) in [10]. Also, the viability increase in test [11] is -0.28% (inactive). In test [15], the RAM network inhibition was 0.27% (inactive).

As for `CC1Cn2c(nnc2-c2ccc(F)cc2)S1` (stereo not given), the viability in test [1] is 112%; in test [3], 112% (inactive); in test [4], 107% (inactive); in test [5], 93.7% (inactive); in [6] (setting [16]) it was 95.2%; in test [6] (setting [17]), 93.7%. In addition, the viability in test [12] is 112% (inactive); in [13], 101% (inactive). Moreover, in test [2], the Her2 level was 105% (inactive). In [6] (H69AR cells + 2 uM doxorubicin), the differential viability (reversal) is -1.42% (inactive). The inhibition is -2.4% (inactive) in [7], -4% (inactive) in [8] and 1.92% (inactive) in [14]. Besides, the values for the growth inhibition in [9] and in test [10] were -9.71% (inactive) and -14.2% (inactive), respectively. Besides, the viability increase in test [11] was -0.42% (inactive). Moreover, the RAM network inhibition in [15] is 3.35% (inactive).

As for `O=C(NCCN1CCOCC1)c1ccc2c(c1)N(Cc1ccccc1F)C(=O)CS2`, the viability in test [1] was 94%; in test [3], 94% (inactive); in test [4] it was 95% (inactive); in test [5], 92.6% (inactive); in test [6] (setting [16]), 100%; in test [6] (setting [17]), 92.6%. Further, the viability in test [12] and in [13] was 102% (inactive) each time. Also, the Her2 level in test [2] was 100% (inactive). Moreover, the differential viability (reversal) in test [6] (H69AR cells + 2 uM doxorubicin) is -7.79% (inactive). Besides, the inhibition in [7] was -6.4% (inactive); in test [8], 1.59% (inactive); in test [14], 1.9% (inactive). Further, the growth inhibition is 7.73% (inactive) in test [9] and 7.02% (inactive) in test [10]. The viability increase in test [11] is 1.73% (inactive). The RAM network inhibition in test [15] was 1.89% (inactive).

Turning to `O=C(c1ccc(Cl)s1)N1CCN(c2nc3ccccc3s2)CC1`, the viability is 84% in test [1]; 84% (inactive) in test [3]; 69.4% (inactive) in test [4]; 85.9% (inactive) in [5]; 86.1% in test [6] (setting [16]); 85.9% in test [6] (setting [17]). Besides, the viability in test [12] is 81% (inactive); in test [13], 83.7% (inactive). In addition, the Her2 level in test [2] is 78% (inactive). For the same compound, the differential viability (reversal) in test [6] (H69AR cells + 2 uM doxorubicin) was -0.215% (inactive). For the same compound, the inhibition is -3.47% (inactive) in [7], 2.5% (inactive) in test [8] and 2.66% (inactive) in test [14]. For the same compound, the growth inhibition is 3.6% (inactive) in test [9] and -3.27% (inactive) in [10]. In addition, the viability increase in test [11] is 0.2% (inactive). Besides, the RAM network inhibition in test [15] was 2.18% (inactive).

For the compound `COc1ccccc1N1CCN(C(=O)c2cc(C3CC3)on2)CC1`, the viability in [1] was 84%; in test [3], 84% (inactive); in test [4] it was 80.8% (inactive); in [5], 86.5% (inactive); in [6] (setting [16]), 93.2%; in [6] (setting [17]), 86.5%. For the same compound, the viability in test [12] was 98.5% (inactive); in test [13] it was 103% (inactive). Besides, the Her2 level in test [2] was 110% (inactive). For the same compound, in test [6] (H69AR cells + 2 uM doxorubicin), the differential viability (reversal) was -6.73% (inactive). Besides, the inhibition is -0.64% (inactive) in [7], -3.5% (inactive) in test [8] and 0.905% (inactive) in test [14]. Moreover, the growth inhibition in test [9] was -9.72% (inactive); in test [10], 0.825% (inactive). In test [11], the viability increase is 0.32% (inactive). The RAM network inhibition in test [15] was 2.48% (inactive).

For the compound `Cc1cc(C)n2c(SCCN3C(=O)c4ccccc4C3=O)nnc2n1`, the viability was 90.5% in test [1]; 90.5% (inactive) in [3]; 111% (inactive) in [4]; 105% (inactive) in test [5]; 94% in test [6] (setting [16]); 105% in test [6] (setting [17]). In addition, the viability is 102% (inactive) in test [12] and 98.6% (inactive) in test [13]. In addition, the Her2 level in test [2] was 95% (inactive). Besides, the differential viability (reversal) in test [6] (H69AR cells + 2 uM doxorubicin) was 11.1% (inactive). Besides, the results for the inhibition in test [7], in test [8] and in test [14] were -0.51% (inactive), 7.17% (inactive) and 2.08% (inactive), respectively. Besides, the growth inhibition is -7.84% (inactive) in test [9] and -8.13% (inactive) in test [10]. Also, the viability increase in [11] was -0.7% (inactive). In test [15], the RAM network inhibition is 1.64% (inactive).

In the case of `CCCn1cc(SCC(N)=O)c2ccccc21`, the viability in test [1] was 86.5%; in test [3], 86.5% (inactive); in test [4], 90.6% (inactive); in test [5], 91.2% (inactive); in test [6] (setting [16]) it was 105%; in [6] (setting [17]), 91.2%. The viability in test [12] was 100% (inactive); in test [13], 95.6% (inactive). Further, in [2], the Her2 level was 102% (inactive). The differential viability (reversal) in test [6] (H69AR cells + 2 uM doxorubicin) is -13.4% (inactive). Besides, the inhibition is -4.93% (inactive) in [7], 4.83% (inactive) in test [8] and 0.545% (inactive) in test [14]. Further, the growth inhibition is -9.29% (inactive) in test [9] and -15.9% (inactive) in test [10]. In addition, the viability increase in test [11] is -1.96% (inactive). Also, the RAM network inhibition in [15] is 0.42% (inactive).

On to `O=C(OCN1C(=O)c2ccccc2C1=O)C1CCCCC1`, for which the viability was 82% in [1]; 82% (inactive) in test [3]; 87.3% (inactive) in test [4]; 87.6% (inactive) in test [5]; 100% in [6] (setting [16]); 87.6% in test [6] (setting [17]). The viability in test [12] is 90.2% (inactive); in test [13], 91% (inactive). Besides, the Her2 level in test [2] is 97.5% (inactive). Also, the differential viability (reversal) in test [6] (H69AR cells + 2 uM doxorubicin) is -12.9% (inactive). Further, the inhibition in test [7] is 3.08% (inactive); in test [8], -7.17% (inactive); in test [14], 1.03% (inactive). For the same compound, the growth inhibition in [9] was 0.93% (inactive); in test [10], -9.12% (inactive). Further, in [11], the viability increase was -2.19% (inactive). Also, in test [15], the RAM network inhibition was 0.77% (inactive).

For the compound `O=C(CSc1nnc2ccccn12)c1ccccc1`, the viability in [1] was 99%; in test [3], 99% (inactive); in test [4], 88.8% (inactive); in test [5], 94.5% (inactive); in [6] (setting [16]), 80.3%; in [6] (setting [17]) it was 94.5%. The viability is 109% (inactive) in test [12] and 102% (inactive) in test [13]. In addition, the Her2 level in test [2] was 88% (inactive). Also, the differential viability (reversal) in test [6] (H69AR cells + 2 uM doxorubicin) is 14.1% (inactive). Also, the figures for the inhibition in test [7], in test [8] and in test [14] were -4.27% (inactive), -3.44% (inactive) and 1.23% (inactive), respectively. The figures for the growth inhibition in test [9] and in test [10] were -13.8% (inactive) and -10.6% (inactive), respectively. Also, the viability increase in [11] is 0.47% (inactive). In test [15], the RAM network inhibition is 2.3% (inactive).
